# PubChem BioAssay (Tox21)
# A number with no mark means an inactive call. The source made the active and inactive calls. Calls come from the whole dose curve; as a rule, active = well fitted curve in the direction sought with a large enough effect in the repeat runs; inconclusive = weak or mixed curves; inactive = flat fitted curve, though single readings scatter.
# Experiment: qHTS assay to test for compound auto fluorescence at 460 nm (blue) in HEK293 cell free culture (AID 720681)
# Settings: cell-free medium, autofluorescence 405/460 nm (blue); series mostly up to 91.3 µM; fluorescence, % of fluorescent control: at the top concentration
# Source text: U.S. Tox21 Program National Center for Advancing Translational Sciences [NCATS] NIH Chemical Genomics Center [NCGC] U.S. Environmental Protection Agency [EPA] National Institutes of Environmental Health Sciences [NIEHS] National Toxicology Program [NTP] U.S. Food and Drug Administration [FDA] Tox21 Assay Overview: Compound auto fluorescence often interferes with screening of the compound library against various biological targets and signaling pathways. Some of these compounds may have fluorophoric properties. Such properties may interfere with the assay outputs resulting in false positives and/or negatives. To decrease such complications and ensure the compound activities are relevant in terms of biological response, the Tox21 10K compound library was screened for auto fluorescence. From the fluorophores used as reporter signals in our screening assays, the auto fluorescence equivalencies of compounds against three fluorophores have been evaluated: Triamterene, Fluorescein and Rose Bengal sodium for blue, green and red fluorescence, respectively. The fluorescence intensities were measured using Excitation/Emission wavelengths at 405/460nm, 485/535nm and 540/590nm for blue, green and red labels, respectively. This assay includes the blue fluorescence data.
# Tox21 Assay Protocol Summary: 5 uL of culture medium (DMEM containing 10% FBS) per well was dispensed into black wall/clear bottom 1536-well plates using a Multidrop Combi Dispenser (ThermoFisher Scientific, Waltham, MA). After 23 nL compound or DMSO vehicle was transferred into assay plate by a pintool work station (Kalypsys, San Diego, CA), fluorescence intensities in the assay plates were measured by an Envision (PerkinElmer, Shelton, CT) plate reader using three labels for measuring blue, green and red fluorescence at […] 460, 535 and 590nm respectively.
# % is set by controls: 0 for no effect and ±100 for the full control effect.
Structure (SMILES),"fluorescence, % of fluorescent control",Potency
O=c1[nH]cnc2ccccc12,-0.0093% [at 95.7 µM],
CCCCC(CC)COCCCN (stereo not given),-0.0547%,
CN1CCC(=C2c3ccccc3C=Cc3ccccc32)CC1,-0.0057% [at 46 µM],
CCCCCOC(=O)c1ccc(O)cc1,-0.0946% [at 95.7 µM],
CCOC(=O)CC(C)C,0.349%,
CC(C)(C)c1ccc(OCC2CO2)cc1 (stereo not given),-0.0963% [at 95.7 µM],
C[C@H](CCC(=O)O)[C@H]1CC[C@H]2[C@@H]3[C@H](O)C[C@@H]4C[C@H](O)CC[C@]4(C)[C@H]3CC[C@]12C,,inactive
O=S(=O)(O)c1ccc(O)c2ncccc12,7.25%,
O=C(CC(=O)c1ccccc1)c1ccccc1,-0.388% [at 95.7 µM],
O=C(NN1CCCC1)NS(=O)(=O)c1ccc(Cl)cc1,-0.0319% [at 46 µM],
COC(=O)CSc1cc(N=c2sc(=O)n3n2CCCC3)c(F)cc1Cl,1.32%,
CCCCCCCCCCCCCCCC(=O)OC/C=C(C)/C=C/C=C(C)/C=C/C1=C(C)CCCC1(C)C,,inactive
O=S1(=O)N=C(O)c2ccccc21,-0.116% [at 46 µM],
Cc1nc2ccccc2n1Cc1ccc(Cl)cc1,-0.0433% [at 46 µM],
CC[C@H](C)[C@@H](C(=O)O)n1sc2ccccc2c1=O,0.373%,
CC(=O)O[C@H]1C[C@@H]2CC[C@@H]3[C@H](CC[C@@]4(C)[C@H]3C[C@H]([N+]3(C)CCCCC3)[C@@H]4OC(C)=O)[C@@]2(C)C[C@@H]1N1CCCCC1,-0.101% [at 46 µM],
C=C(C)C(=O)OCCN(C)C,0.0092%,
Oc1ccc(O)c2c(O)cccc12,-0.278%,
Nc1cnn([C@@H]2O[C@H](CO)[C@@H](O)[C@H]2O)c(=O)n1,-0.249%,
Cc1ncsc1CCO,-0.185%,

Structure (SMILES),"fluorescence, % of fluorescent control",Potency
CCC(C)N(C)C(=O)c1cc2ccccc2c(-c2ccccc2Cl)n1 (stereo not given),0.0197%,
CN1CCN(C2=Nc3cc(Cl)ccc3Nc3ccccc32)CC1,-0.192% [at 46 µM],
c1ccc(CNCc2ccccc2)cc1,0.0727%,
CN1CCC[C@@H]1c1cccnc1,-0.0813% [at 46 µM],
CC1(C)[C@H]2CC[C@]1(C)[C@H](O)C2,,inactive
Cc1c(Cn2ccnc2)c2ccccc2n1CCC(=O)O,-0.14% [at 46 µM],
CCCCCCOC(=O)CCC,-0.0433%,
CCCc1ccccc1,-0.0499%,
CCCCCCCCN(C)C,-0.213%,
CCCCCCCCCC(=O)OCC,0.205%,
CN1CCC(OC(c2ccccc2)c2ccccc2)CC1,-0.231% [at 18.6 µM],
c1ccc(-c2nc[nH]c2-c2ccccc2)cc1,-0.027% [at 46 µM],
CCCCCCCCCCCCC(=O)O,0.0641%,
COCCCCCCCCOCCC[Si](C)(O[Si](C)(C)C)O[Si](C)(C)C,-0.0995%,
CCN(CCO)CCCC(C)Nc1ccnc2cc(Cl)ccc12 (stereo not given),-0.0674% [at 46 µM],
O=C(O)Cc1cc(I)c(Oc2ccc(O)c(I)c2)c(I)c1,,inactive
CNCC[C@@H](Oc1ccccc1C)c1ccccc1,-0.0244% [at 46 µM],
C1=Cc2ccccc2C1,0.0692%,
C=C(C)C(=O)OCCOc1ccccc1,-0.0082%,
CCCCCCCCC(CO)CCCCCC (stereo not given),-0.0457%,
